# Assay results taken from the supplement of paper PMC10981050.
# Several values for one entry are separate records, joined by “and”; a condition that tells them apart may be missing. Equal values may be shown once. Where a name gives a salt, the structure may show the parent alone.
# Experiments:
# Experiment in all cases: cell viability relative to vehicle control; higher = less cytotoxic
# Details in all cases: 10 µM
# K562 = test system: K562
# Summary of the method: (§1)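 CRISPR-edited mutant clones and isogenic wild-type clones from four leukaemia lines were screened against Selleck bioactive, kinase and epigenetic probe libraries, with identity-inconsistent compounds excluded. Each compound was acoustically dispensed at a single 10 µM dose into 384-well plates holding 2000 cells in 50 µL medium per well. After 48 h the supernatant was removed and CellTiter-Glo luminescence was read. Viability was expressed as percent of the on-plate vehicle control and analysed in Genedata Screener.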
# MARIMO = test system: MARIMO
# Summary of the method: as §1
# MOLM14 = test system: MOLM14
# Summary of the method: as §1
# OCI-AML2 = test system: OCI-AML2
# Summary of the method: as §1
Compound,cell viability (K562; SRSF2 genotype: SRSF2 P95H/wt),cell viability (K562; SRSF2 genotype: SRSF2 wt/wt),cell viability (MARIMO; SRSF2 genotype: SRSF2 P95H/wt),cell viability (MARIMO; SRSF2 genotype: SRSF2 wt/wt),cell viability (MOLM14; SRSF2 genotype: SRSF2 P95H/wt),cell viability (MOLM14; SRSF2 genotype: SRSF2 wt/wt),cell viability (OCI-AML2; SRSF2 genotype: P95H/wt),cell viability (OCI-AML2; SRSF2 genotype: wt/wt)
O=C(O)C(S)=Cc1c[nH]c2ccc(F)cc12,95.6% and 105%,97%,109%,109%,85.2%,98.3%,106%,103%
CSCC1CN(/N=C/c2ccc([N+](=O)[O-])o2)C(=O)O1 (centres undefined) [Nifuratel],85.1% and 77.7%,78.8%,78.3%,82.2%,77%,80.1%,79.1%,87.3%
CCCCCCCCCC(=O)N[C@@H](Cc1c[nH]c2ccccc12)C(=O)N[C@H](CC(N)=O)C(=O)N[C@@H](CC(=O)O)C(=O)N[C@@H]1C(=O)NCC(=O)N[C@@H](CCCN)C(=O)N[C@@H](CC(=O)O)C(=O)N[C@H](C)C(=O)N[C@@H](CC(=O)O)C(=O)NCC(=O)N[C@H](CO)C(=O)N[C@@H]([C@H](C)CC(=O)O)C(=O)N[C@@H](CC(=O)c2ccccc2N)C(=O)O[C@@H]1C [Daptomycin],94.1% and 95.3%,95%,94%,103%,99%,96.5%,96%,103%
O=C(c1ccc(OCCCc2c[nH]cn2)cc1)C1CC1 [Ciproxifan Maleate],89.3% and 91.3%,87.7%,85.2%,90.4%,95.9%,93.9%,71.8%,83.4%
CC(C)c1nc(N(C)S(C)(=O)=O)nc(-c2ccc(F)cc2)c1/C=C/[C@@H](O)C[C@@H](O)CC(=O)O [Rosuvastatin Calcium],103% and 107%,101%,94.8%,96.5%,112%,105%,105%,102%
CC(C)c1cc2c(c(O)c1O)[C@@]13CCCC(C)(C)[C@@H]1C[C@@H]2OC3=O [Carnosol],43.3% and 33.8%,61.7%,4.39%,0.77%,6.11%,5.25%,5.94%,1.96%
O=C1NC(=O)/C(=C/c2ccc3c(c2)OC(F)(F)O3)S1,103% and 97.1%,98.1%,101%,99.8%,96.9%,101%,95.3%,103%
COc1ccc2cc1Oc1ccc(cc1)C[C@H]1c3cc(c(OC)cc3CCN1C)Oc1c(O)c(OC)cc3c1[C@H](C2)N(C)CC3 [(+)-Fangchinoline],4.1% and 4.98%,3.92%,12.2%,1.33%,0.71%,0.57%,0.52%,0.71%
COc1cc2c3cc1Oc1c(OC)c(OC)cc4c1[C@@H](Cc1ccc(O)c(c1)Oc1ccc(cc1)C[C@@H]3N(C)CC2)N(C)CC4 [Berbamine (dihydrochloride)],72.6% and 53.2%,66.9%,70.8%,72.8%,68.2%,78.2%,57.1%,60.4%
CC(C)=C[C@H]1C[C@](C)(O)[C@@H]2[C@H]3CC[C@@H]4[C@@]5(C)CC[C@H](O[C@@H]6OC[C@H](O)[C@H](O[C@@H]7O[C@H](CO)[C@@H](O)[C@H](O)[C@H]7O[C@@H]7OC[C@@H](O)[C@H](O)[C@H]7O)[C@H]6O[C@@H]6O[C@@H](C)[C@H](O)[C@@H](O)[C@H]6O)C(C)(C)[C@@H]5CC[C@@]4(C)[C@@]34CO[C@@]2(C4)O1 [Jujuboside B],117% and 106%,102%,108%,113%,107%,106%,97.2%,108%
CC1(C)C=Cc2c(ccc3c2OC[C@@H](c2ccc(O)cc2O)C3)O1 [Glabridin],77.9% and 80.4%,76.9%,87.5%,92.5%,87.2%,94.4%,93.6%,89.4%
NCc1ccc(S(N)(=O)=O)cc1 [Mafenide Acetate],102% and 98.3%,94.8%,95.8%,106%,91.9%,101%,102%,110%
Oc1ccc([C@H]2COc3cc(O)ccc3C2)cc1 [Equol],90.4% and 101%,103%,99.9%,104%,95.2%,104%,92%,88.4%
CC(C)=CCC[C@](C)(O[C@@H]1O[C@H](CO)[C@@H](O)[C@H](O)[C@H]1O)[C@H]1CC[C@]2(C)[C@@H]1[C@H](O)C[C@@H]1[C@@]3(C)CC[C@H](O)C(C)(C)[C@@H]3[C@@H](O[C@@H]3O[C@H](CO)[C@@H](O)[C@H](O)[C@H]3O[C@@H]3O[C@@H](C)[C@H](O)[C@@H](O)[C@H]3O)C[C@]12C [Ginsenoside Re],103% and 101%,101%,99.2%,105%,101%,106%,97.4%,107%
CCCCOc1ccc(C(=O)Nc2ccc(F)cc2F)cc1,91% and 91.9%,91.8%,75.4%,88.6%,100%,110%,85.7%,92.8%
O[C@H]1[C@H]2c3cc4c(cc3CN3CCC(=C[C@@H]1O)[C@H]23)OCO4 [Lycorine],18.3% and 25.2%,27.9%,23%,20.6%,18.2%,7.75%,0.46%,1.41%
C[C@@H](CC[C@@]1(O)O[C@H]2C[C@H]3[C@@H]4CC[C@@H]5C[C@@H](O[C@@H]6O[C@H](CO)[C@H](O)[C@H](O)[C@H]6O[C@@H]6O[C@H](CO)[C@@H](O)[C@H](O)[C@H]6O)CC[C@]5(C)[C@H]4CC[C@]3(C)[C@H]2[C@@H]1C)CO[C@@H]1O[C@H](CO)[C@@H](O)[C@H](O)[C@H]1O [Timosaponin BII],93.3% and 90.7%,89.5%,102%,107%,96%,93.5%,49.8%,73.6%
C[C@@H]1O[C@@H](O[C@H]2[C@H](Oc3cc(O)c4c(c3)O[C@H](c3ccc(O)cc3)CC4=O)O[C@H](CO)[C@@H](O)[C@@H]2O)[C@H](O)[C@H](O)[C@H]1O [Naringin (Naringoside)],101% and 119%,111%,102%,107%,106%,109%,112%,100%
O=C1C(=Cc2cccnc2)C(=O)c2ccccc21,110% and 102%,116%,94.2%,102%,89%,99.4%,102%,102%

Compound,cell viability (K562; SRSF2 genotype: SRSF2 P95H/wt),cell viability (K562; SRSF2 genotype: SRSF2 wt/wt),cell viability (MARIMO; SRSF2 genotype: SRSF2 P95H/wt),cell viability (MARIMO; SRSF2 genotype: SRSF2 wt/wt),cell viability (MOLM14; SRSF2 genotype: SRSF2 P95H/wt),cell viability (MOLM14; SRSF2 genotype: SRSF2 wt/wt),cell viability (OCI-AML2; SRSF2 genotype: P95H/wt),cell viability (OCI-AML2; SRSF2 genotype: wt/wt)
Cc1ccc2nc(NC(=O)CSc3nc4c(c(=O)n3-c3ccccc3)SCC4)sc2c1,91.8% and 99.4%,89.8%,94%,98.9%,98.9%,93.3%,94.2%,104%
CC(=O)CCc1ccc(OC(C)=O)cc1 [Pherocon (4-(4-Acetoxyphenyl)-2-butanone)],111% and 109%,119%,103%,107%,109%,108%,119%,116%
OCC1OC(Oc2ccc(O)cc2)C(O)C(O)C1O (stereo not drawn) [alpha-Arbutin],99.8% and 105%,98.6%,104%,111%,103%,109%,98.8%,101%
CCc1c(O)cc(O)c(C(=O)c2ccc(OCCN3CCOCC3)c(OC)c2)c1CC(=O)N(CCOC)CCOC,20.4% and 29.7%,25.7%,29.3%,25.4%,2.57%,2.85%,19.3%,21.8%
COc1cc2c(cc1OC)-c1cc3ccc4c(c3c[n+]1CC2)OCO4 [Epiberberine],84.1% and 89.4%,85.8%,98.2%,98.2%,94.8%,86.9%,86.4%,89.3%
CN[C@H]1CC[C@@H](c2ccc(Cl)c(Cl)c2)c2ccccc21 [Sertraline HCl],30.3% and 54.2%,52.8%,41.7%,48%,32.7%,42.9%,26.2%,37.5%
CC(CCc1ccccc1)NCC(=O)c1ccc(O)c(C(N)=O)c1 (centres undefined) [Labetalone hydrochloride],92.1% and 89.7%,108%,96.7%,102%,108%,104%,99.7%,108%
COc1cc2c(c(O)c1OC)-c1c(cc(OC)c(OC)c1OC)C[C@@H](C)[C@@H](C)C2 [Schisanhenol],96.7% and 100%,97.1%,100%,107%,90.3%,96.8%,91.7%,102%
CC(C)CCNc1ncccc1C(=O)N1CCN(Cc2ccccc2)CC1,103% and 100%,102%,93.8%,105%,96.9%,103%,103%,105%
Fc1ccc(-c2c3cccc(C(F)(F)F)c3nn2Cc2ccc(F)cc2Cl)cc1,95.4% and 91.2%,90.1%,97.2%,114%,94.2%,98%,114%,120%
CC(C)=CCC[C@](C)(O[C@@H]1O[C@H](CO)[C@@H](O)[C@H](O)[C@H]1O)[C@H]1CC[C@]2(C)[C@@H]1[C@H](O)C[C@@H]1[C@@]3(C)CC[C@H](O)C(C)(C)[C@@H]3[C@@H](O)C[C@]12C [Ginsenoside F1],107% and 106%,102%,105%,97.8%,109%,104%,105%,106%
COc1cc2c(N3CCN(C(=O)Nc4ccc(OC(C)C)cc4)CC3)ncnc2cc1OCCCN1CCCCC1 [Tandutinib (MLN518)],86.7% and 96.2%,83.2%,83.7%,100%,17.1%,14.4%,34.3%,43.5%
CC(C)c1cc(-c2n[nH]c(=O)n2-c2ccc3c(ccn3C)c2)c(O)cc1O [Ganetespib (STA-9090)],21.6% and 26.6%,28.1%,31.8%,27%,2.31%,2.65%,19.4%,21.1%
"O=c1[nH]c(=O)c2[nH]cnc2[nH]1 [2,6-Dihydroxypurine]",107% and 100%,104%,106%,110%,101%,107%,101%,109%
Nc1ccc(S(=O)(=O)Nc2cncc(Cl)n2)cc1 [Sulfalozine sodium],101% and 97.3%,104%,103%,111%,92.7%,102%,107%,88.8%
COC1C(O)CC(=O)OC(C)CC=CC=CC(OC2CCC(N(C)C)C(C)O2)C(C)CC(CC=O)C1OC1OC(C)C(OC2CC(C)(O)C(O)C(C)O2)C(N(C)C)C1O (centres undefined) [spiramycin],93.7% and 96.3%,108%,99.4%,102%,98%,103%,110%,96.7%
C/C=C(/C)C(=O)O[C@H]1[C@@H](OC(C)=O)c2c(ccc3ccc(=O)oc23)OC1(C)C [(+)-Praeruptorin A],92.3% and 98.4%,90.2%,84.5%,93.9%,82.8%,93.3%,90.3%,104%
Cc1ccc(Nc2ncc3c(n2)N(C)C(=O)N(c2cc(NC(=O)c4cccc(C(F)(F)F)c4)ccc2C)C3)cn1,57.3% and 59.5%,43.1%,38.1%,37.4%,17.9%,17.5%,40.8%,35.2%
C[C@@H]1[C@H]2c3cc4c(cc3O[C@@]35OCOC3=CC(=O)[C@H](C[C@H]1C)[C@@H]25)OCO4 [Sauchinone],92.2% and 99.5%,100%,87.5%,92.9%,55.1%,94.9%,87.6%,86.8%
